Activity calls are given as the source filed them. Unless noted, how the calls were made is not given here.
Key:
[1] = resazurin metabolic signal in HepG2 cells – cell-based, resazurin fluorescence, 24 h, PK04 Diversity Set, profiling panel (AID 1172); details: HepG2 viability, higher = more signal
[2] = budding yeast growth changes without added modifier – OD600, strain BY4716, 24 h, basal condition, primary screen (AID 1173); details: S. cerevisiae BY4716 growth, OD600, 24 h; higher = more signal, called active from +8 up or from −8 down
[3] = viability profiling in MM1S myeloma cells – cell-based, resazurin fluorescence, basal, 24 h, PK04 Diversity Set, profiling panel (AID 1174); details: higher = more signal, called active from +8 up or from −8 down;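 further: MM1S multiple myeloma cell line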
[4] = molecular target: Dihydroorotate dehydrogenase (quinone), mitochondrial (Plasmodium falciparum (isolate 3D7)) (UniProt Q08210); assay: inhibition of P. falciparum DHODH – biochemical, C-terminal His tag, absorbance 600 nm, primary screen (AID 1175); details: PfDHODH enzyme, DCIP absorbance 600 nm; higher = more signal, called active from +8 up or from −8 down;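 further: recombinant parasite enzyme with a five histidine tag at its C terminus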
[5] = inhibition of PAO1 biofilm formation – strain PAO1, LB-PBS medium, absorbance 600 nm, primary screen (AID 1176); details: P. aeruginosa PAO1 growth/biofilm, A600, 12 h; higher = more signal
[6] = growth modulation of vineyard yeast isolate – strain RM11-1a, OD600, basal, 24 h, primary screen (AID 1177);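 further: cultures grown under basal conditions with no added stressor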; details: S. cerevisiae RM11-1a growth, OD600, 24 h; higher = more signal, called active from +8 up or from −8 down
[7] = growth of efflux-deficient E. coli DRC39 – strain DRC39, OD650, 24 h, E. coli filamentation inducers, primary screen (AID 1178);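 further: growth measured as culture turbidity by optical density at 650 nm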; details: E. coli DRC39 acrAB, higher = more signal, called active from +8 up or from −8 down
[8] = growth of efflux-deficient E. coli DRC39 – strain DRC39, OD650, 48 h, E. coli filamentation inducers, primary screen (AID 1179);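 further: screen aims at cell division blockers that make cells filament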; details: E. coli DRC39 delta-acrAB growth, higher = more signal, called active from +8 up or from −8 down
[9] = viability profiling in RPMI8226 myeloma cells – cell-based, resazurin fluorescence, basal, 24 h, PK04 Diversity Set, profiling panel (AID 1180); details: higher = more signal;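 further: RPMI8826 multiple myeloma cell line at 5000 cells per well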
[10] = molecular target: E3 ubiquitin-protein ligase XIAP (Homo sapiens) (UniProt P98170); assay: small molecules binding XIAP protein – biophysical, small-molecule microarray, fluorescence 635 nm, primary screen (AID 1181); details: higher = more signal;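 further: score merges 667 nm emission and signal to noise over triplicate slides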
[11] = tested on: XIP peptide (Xip251-270) binding; assay: XIP fragment 251-270 binding compounds – biochemical, small-molecule microarray, fluorescence 635/667 nm, 0.1 µg/mL protein, primary screen (AID 1182); details: fluorescent protein binding, 635 nm, higher = more signal, called active from +8 up or from −8 down
XIP peptide (Xip251-270) = assay: compounds binding XIP fragment 251-270 – biochemical, small-molecule microarray, fluorescence 635/667 nm, 0.5 µg/mL protein, primary screen (AID 1183); details: fluorescence 635 nm, higher = more signal
[12] = blood-stage malaria parasite viability loss – strain 3D7, DAPI fluorescence, 100 nL, primary screen (AID 1184);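 further: parasites grown inside human red blood cells in medium with human serum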; details: P. falciparum 3D7 growth, 3 d, higher = more signal
[13] = molecular target: Homeobox protein Hox-A13 (Mus musculus) (UniProt Q62424); assay: disruptors of Hoxa13 oligonucleotide interaction – biochemical, fluorescence polarization, labeled oligonucleotide, primary screen (AID 1185); details: Hoxa13:DNA binding, 15 min, higher = more signal, called active from +8 up or from −8 down
[14] = blockers of DNA damage checkpoint Chk1 activation – imaging, HeLa, hydroxyurea, phospho-Chk1 antibody, percent positive cells, primary screen (AID 1186); details: hydroxyurea-induced phospho-Chk1 immunofluorescence imaging, higher = more signal
[15] = blockers of DNA damage checkpoint Chk1 activation – imaging, HeLa, hydroxyurea, phospho-Chk1 nuclear intensity, primary screen (AID 1187); details: hydroxyurea-induced phospho-Chk1 immunofluorescence imaging, higher = more signal

Chain of E3 ubiquitin-protein ligase XIAP (Homo sapiens) (P98170 whole entry, looked up, the tested form may be a part): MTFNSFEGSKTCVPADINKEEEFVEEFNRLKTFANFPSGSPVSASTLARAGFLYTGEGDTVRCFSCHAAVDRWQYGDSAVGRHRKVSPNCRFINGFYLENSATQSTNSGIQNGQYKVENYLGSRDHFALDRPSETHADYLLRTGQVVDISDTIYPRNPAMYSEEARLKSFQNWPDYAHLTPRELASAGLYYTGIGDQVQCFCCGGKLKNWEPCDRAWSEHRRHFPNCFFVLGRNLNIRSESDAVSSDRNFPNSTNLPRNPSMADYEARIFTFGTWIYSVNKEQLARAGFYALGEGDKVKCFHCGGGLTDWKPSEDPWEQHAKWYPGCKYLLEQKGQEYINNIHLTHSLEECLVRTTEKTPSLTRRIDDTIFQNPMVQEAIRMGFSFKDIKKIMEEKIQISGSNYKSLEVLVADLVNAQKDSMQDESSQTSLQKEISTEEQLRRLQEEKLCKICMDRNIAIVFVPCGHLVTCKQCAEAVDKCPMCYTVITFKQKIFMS
Chain of Homeobox protein Hox-A13 (Mus musculus) (Q62424 whole entry, looked up): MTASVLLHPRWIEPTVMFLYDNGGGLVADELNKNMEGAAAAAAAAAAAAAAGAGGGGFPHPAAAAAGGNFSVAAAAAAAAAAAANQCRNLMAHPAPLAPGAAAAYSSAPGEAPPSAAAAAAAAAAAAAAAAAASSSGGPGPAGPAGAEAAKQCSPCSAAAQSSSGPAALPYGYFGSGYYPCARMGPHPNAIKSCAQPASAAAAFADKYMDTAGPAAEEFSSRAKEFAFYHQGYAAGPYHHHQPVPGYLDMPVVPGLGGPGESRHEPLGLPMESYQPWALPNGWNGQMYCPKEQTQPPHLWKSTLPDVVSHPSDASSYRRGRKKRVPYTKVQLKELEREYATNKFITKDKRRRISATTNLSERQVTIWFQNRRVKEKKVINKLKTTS
Chain of Dihydroorotate dehydrogenase (quinone), mitochondrial (Plasmodium falciparum (isolate 3D7)) (Q08210 whole entry, looked up): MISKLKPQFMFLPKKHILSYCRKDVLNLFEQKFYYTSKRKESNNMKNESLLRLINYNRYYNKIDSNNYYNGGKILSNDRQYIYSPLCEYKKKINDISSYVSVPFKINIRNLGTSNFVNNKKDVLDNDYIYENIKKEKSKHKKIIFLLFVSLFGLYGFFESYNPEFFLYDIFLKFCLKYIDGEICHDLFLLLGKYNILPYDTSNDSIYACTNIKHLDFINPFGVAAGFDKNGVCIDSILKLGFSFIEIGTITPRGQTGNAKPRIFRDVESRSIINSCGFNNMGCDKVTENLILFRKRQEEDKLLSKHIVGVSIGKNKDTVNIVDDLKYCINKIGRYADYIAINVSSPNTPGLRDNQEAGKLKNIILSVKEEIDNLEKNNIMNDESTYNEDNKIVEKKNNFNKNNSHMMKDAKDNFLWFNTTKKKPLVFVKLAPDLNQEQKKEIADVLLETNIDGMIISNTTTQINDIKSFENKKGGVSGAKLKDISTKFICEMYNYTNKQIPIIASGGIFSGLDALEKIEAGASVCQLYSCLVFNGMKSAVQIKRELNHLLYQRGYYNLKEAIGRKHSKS

| SMILES | z-score [1] | z-score [2] | z-score [3] | composite z-score [4] | z-score [5] | z-score [6] | z-score [7] | z-score [8] | z-score [9] | composite z-score [10] | composite z-score [11] | composite z-score (XIP peptide (Xip251-270)) | z-score [12] | z-score [13] | z-score [14] | z-score [15] |
| --- | --- | --- | --- | --- | --- | --- | --- | --- | --- | --- | --- | --- | --- | --- | --- | --- |
| COc1cc2c(cc1O)C(C)N(Cc1cccc(OC(F)(F)F)c1)CC2 (centres undefined) | 0.177 | -0.713 (inactive) | -1.33 (inactive) | -1.44 (inactive) | -0.255 (inactive) | 0.279 (inactive) | 0.506 (inactive) | 0.324 (inactive) | -0.622 | 0.427 | 0.714 (inactive) | 0.907 | -2.03 | -3.46 (inactive) | 0.0708 (inactive) | -0.033 (inactive) |
| COC(=O)[C@@]1(Cc2ccc(OC)cc2)[C@H]2c3cc(C(=O)N(C)C)n(Cc4c(OC)[nH]cc(C)c4=O)c3C[C@H]2CN1C(=O)c1ccccc1 | -0.672 | 0.87 (inactive) | -2.62 (inactive) | -0.967 (inactive) | 0.7 (inactive) | -0.838 (inactive) | 0.0795 (inactive) | 0.574 (inactive) | -1.93 | 0.295 | -0.378 (inactive) | 0.523 | -1.44 | -5.46 (inactive) | 0.324 (inactive) | -0.208 (inactive) |
| O=C1O[C@H](c2ccccc2)[C@H](c2ccccc2)N2[C@H]1[C@@H](C(=O)Nc1nc3ccccc3s1)[C@]1(C(=O)Nc3ccccc31)[C@H]2c1ccc(O)cc1 | -0.166 | -0.373 (inactive) | -2.72 (inactive) | 0.192 (inactive) | 1.18 (inactive) | -0.393 (inactive) | -0.797 (inactive) | -1.24 (inactive) | -2.81 | -0.127 | -0.0105 (inactive) | 0.143 | -0.739 | -0.0851 (inactive) | 0.282 (inactive) | 0.134 (inactive) |
| CCOC(=O)C1=CCC(c2ccc([N+](=O)[O-])cc2)N(S(=O)(=O)c2ccc(C)cc2)C1 (centres undefined) | 0.291 | 2.15 (inactive) | -1.1 (inactive) | 0.774 (inactive) | -0.116 (inactive) | 2.42 (inactive) | -0.627 (inactive) | -0.418 (inactive) | -1.5 | -0.0513 | -0.15 (inactive) | 0.27 | -1.3 | -1.24 (inactive) | -0.021 (inactive) | 0.144 (inactive) |
| C[C@]1(C(=O)NCc2ccccc2)c2ccccc2C(=O)N(Cc2ccc(OC(F)(F)F)cc2)[C@H]1c1ccc(CO)cc1 | 0.333 | -1.51 (inactive) | 1.51 (inactive) | -0.482 (inactive) | 0.609 (inactive) | -0.593 (inactive) | 1 (inactive) | 0.806 (inactive) | 1.19 | -0.0872 | 0.379 (inactive) | 0.317 | -2.01 | -3.67 (inactive) | -0.347 (inactive) | -0.341 (inactive) |
| CC(C)c1ccc(NN2C(C(O)c3c(F)cccc3Cl)C=CC3C(=O)N(c4ccccc4)C(=O)C32)cc1 (centres undefined) | -1.59 | -0.134 (inactive) | -1.35 (inactive) | 1.36 (inactive) | 0.807 (inactive) | 1.5 (inactive) | -0.576 (inactive) | -0.895 (inactive) | -1.42 | -0.132 | 0.38 (inactive) | 0.748 | -0.668 | -1.64 (inactive) | 0.561 (inactive) | 0.539 (inactive) |
| C=C[C@@H](COC(C)=O)N(Cc1ccccc1[N+](=O)[O-])S(=O)(=O)c1ccc(Br)cc1 | -0.798 | -2.24 (inactive) | -0.504 (inactive) | -2.79 (inactive) | -0.0963 (inactive) | -2.34 (inactive) | 1.47 (inactive) | 0.911 (inactive) | 0.0192 | 0.183 | 2.18 (inactive) | 0.387 | -0.43 | -2.89 (inactive) | -0.472 (inactive) | -0.567 (inactive) |
| COC(=O)c1ccc(C23CC2(C(NP(=O)(c2ccccc2)c2ccccc2)c2ccccc2)C3)cc1 (centres undefined) | -0.402 | -1.17 (inactive) | -0.941 (inactive) | -1.13 (inactive) | 0.287 (inactive) | -3.39 (inactive) | -0.29 (inactive) | -0.16 (inactive) | -0.122 | -0.126 | 0.946 (inactive) | 0.474 | -1.35 | -3.76 (inactive) | -1.54 (inactive) | -1.34 (inactive) |
| COCCOC(=O)N1C(=O)[C@@]2(c3cc(C#CCNC(N)=O)ccc31)[C@H](c1ccc(O)cc1)N1[C@H](c3ccccc3)[C@H](c3ccccc3)OC(=O)[C@H]1[C@@H]2C(=O)NC[C@H](O)c1ccccc1 | -0.197 | 0.947 (inactive) | 0.302 (inactive) | 0.924 (inactive) | 0.69 (inactive) | 1.23 (inactive) | 0.248 (inactive) | 0.193 (inactive) | -0.949 | -0.0807 | 1.82 (inactive) | 0.733 | -0.0916 | -3.19 (inactive) | -0.107 (inactive) | -0.369 (inactive) |
